# Laboratory results from ChEMBL document CHEMBL3433997, “St. Jude Leishmania screening dataset” (2016).
# Where “and” joins values, the source holds several entries; their conditions need not be identical. Equal values may be shown once.
# Tests used:
# Assay type in all cases: functional
# [1] = biological target: Solute carrier family 2, facilitated glucose transporter member 1 (Homo sapiens) (UniProt P11166); experiment: ST_JUDE_LEISH: Cytotoxicity at 2uM final concentration against transgenic Leishmania Mexicana promastigotes LmGLUT1 that are glucose transport deficient and complemented with the human glucose transporter GLUT1. Activity is measured by DNA content using SYBR green in vitro
# [2] = biological target: Hexose transporter 1 (Plasmodium falciparum) (UniProt O97467); experiment: ST_JUDE_LEISH: Cytotoxicity at 2uM final concentration against transgenic Leishmania Mexicana promastigotes LmPfHT that are glucose transport deficient and complemented with the Plasmodium falciparum hexose transporter. Activity is measured by DNA content using SYBR green in vitro
# [3] = biological target: Glucose transporter (Leishmania mexicana) (UniProt O61059); experiment: ST_JUDE_LEISH: Cytotoxicity at 2uM final concentration against transgenic Leishmania Mexicana promastigotes LmGT2 that are glucose transport deficient and complemented with the L. Mexicana glucose transporter 2. Activity is measured by DNA content using SYBR green in vitro
# Sequence of Solute carrier family 2, facilitated glucose transporter member 1 (Homo sapiens) (P11166 whole entry): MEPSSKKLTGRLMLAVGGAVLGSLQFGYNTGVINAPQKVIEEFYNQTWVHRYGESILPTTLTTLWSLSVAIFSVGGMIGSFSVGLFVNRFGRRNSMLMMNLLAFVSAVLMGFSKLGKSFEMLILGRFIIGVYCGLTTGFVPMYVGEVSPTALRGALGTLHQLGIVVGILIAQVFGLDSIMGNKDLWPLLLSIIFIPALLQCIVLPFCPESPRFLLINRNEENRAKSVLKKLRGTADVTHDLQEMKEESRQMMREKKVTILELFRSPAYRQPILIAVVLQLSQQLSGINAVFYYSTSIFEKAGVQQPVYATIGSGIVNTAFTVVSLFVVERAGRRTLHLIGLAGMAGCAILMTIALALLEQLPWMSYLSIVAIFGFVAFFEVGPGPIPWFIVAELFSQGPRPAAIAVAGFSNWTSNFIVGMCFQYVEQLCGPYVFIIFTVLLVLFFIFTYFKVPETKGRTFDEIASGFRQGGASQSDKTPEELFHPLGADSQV
SMILES,inhibition [1],inhibition [2],inhibition [3]
Cc1nc(C)c(-c2ccc(Oc3ccc(OC(F)(F)F)cc3)cc2)c(OC(=O)N(CCNC(C)C)C(C)C)c1Br,5.43%,8.45%,5.04%
CNCCc1c(O)ccc2ccccc12,2.95%,3.27%,3.59%
O=C(/C=C/c1ccc(Cl)c(Cl)c1)NCCC1CCC(N2CCC(c3c[nH]c4ccc(O)cc34)CC2)CC1 (centres undefined),0.48%,3.87%,1.36%
Cc1cc(N(C)C2CCN(C)CC2)nc(Nc2ccc(Br)cc2)n1,3.64%,6.94%,1.93%
COc1ccc(N(c2nc(-c3cc(Cl)ccc3Cl)cs2)C2CCNCC2)cc1,0.66%,-0.12%,1.62%
COc1ccc(OC)c(C(O)CNC(C)C)c1 (centres undefined),1.92%,2.47%,0.42%
CC(C)(C)c1ccc(Cn2nc(C(=O)N3CCN(C(=O)C4CCCO4)CC3)c3ccccc32)cc1 (centres undefined),0.73%,0.1%,-3.52%
CN(Cc1ccccc1)C1CCN(CCc2c[nH]c3ccc(F)cc23)CC1,6.41%,5.56%,7.12%
COC(=O)/C=C/c1ccc(CC(C)NCC(O)c2cccc(Cl)c2)cc1 (centres undefined),-0.32%,-0.19%,-0.96%
Cc1ccc(C)c(C=CC(=O)NC2CCC(CN3CCC(c4c[nH]c5ccccc45)CC3)CC2)c1 (centres undefined),1.09% and 15%,1.99% and 11.5%,1.04% and 10.2%
Cn1cc(CN2CCC(CCOC(c3ccccc3)c3ccccc3)CC2)cn1,12.3%,9.95%,5.33%
Oc1ccc(CN2CCN(CCOC(c3ccccc3)c3ccc(Cl)cc3)CC2)cc1Cl (centres undefined),5.8%,1.85%,-3.12%
COc1ccc(O)c(CN2CCN(c3cc(C)ccc3C)CC2)c1,2.93%,3%,2.89%
